Activity calls are given as the source filed them.
Experiments:
[1] = E. coli DRC41 culture turbidity changes, primary screen, E. coli filamentation inducer project, strain DRC41, OD650, 48 h (AID 1152);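 note: E. coli MC1000 strain DRC41 lacking acrAB efflux pump and sulA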; settings: E. coli DRC41 (acrAB sulA), higher = more signal, called active from +8 up or from −8 down
[2] = small-molecule binders of probe aLefty1, primary screen, biochemical, small-molecule microarray, 635/667 nm fluorescence (AID 1153); settings: higher = more signal;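 note: score merges spot fluorescence with signal-to-noise ratio from the scanned slide images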
[3] = PSAC antagonists in infected red cells, primary screen, cell-based, P. falciparum Indochina, OD700, 1 h (AID 1154); settings: P. falciparum Indochina infected RBC osmotic lysis, higher = more signal, called active from +8 up or from −8 down
[4] = PSAC antagonists in infected red cells, primary screen, cell-based, P. falciparum Indochina, OD700, 2 h (AID 1155);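 note: lysis reports solute entry through the parasite surface anion channel PSAC; channel blockers reduce lysis of infected cells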; settings: P. falciparum Indochina infected erythrocytes, osmotic lysis OD700; higher = more signal, called active from +8 up or from −8 down
[5] = osmotic lysis modulators in infected erythrocytes, primary screen, PSAC antagonist project, cell-based, P. falciparum Indochina, OD700, 3 h (AID 1156); settings: higher = more signal, called active from +8 up or from −8 down
[6] = PSAC antagonists in infected red cells, primary screen, cell-based, P. falciparum Indochina, OD700, 18 h (AID 1157); settings: P. falciparum Indochina infected erythrocytes, osmotic lysis OD700, 18 h; higher = more signal, called active from +8 up or from −8 down
[7] = modulators of S6 phosphorylation in cells, primary screen, cell-based, A549, cytoblot, luminescence, serum-stimulated (AID 1158); settings: A549 phospho-S6 cytoblot, 5 h, higher = more signal;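 note: serum-stimulated A549 lung adenocarcinoma cells; signal is phosphorylated S6 detected by cytoblot immunostaining with HRP secondary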
[8] = target: NADPH oxidase 2 (Homo sapiens) (UniProt P04839); test: NOX2-dependent H2O2 signal modulators, primary screen, NOX inhibitor project, cell-based, HEK293-NOX2, PMA-stimulated, Amplex Red fluorescence (AID 1159); settings: 45 min, higher = more signal, called active from +8 up or from −8 down; note: test concentration not given here
Sequence of NADPH oxidase 2 (Homo sapiens) (P04839 whole entry, looked up): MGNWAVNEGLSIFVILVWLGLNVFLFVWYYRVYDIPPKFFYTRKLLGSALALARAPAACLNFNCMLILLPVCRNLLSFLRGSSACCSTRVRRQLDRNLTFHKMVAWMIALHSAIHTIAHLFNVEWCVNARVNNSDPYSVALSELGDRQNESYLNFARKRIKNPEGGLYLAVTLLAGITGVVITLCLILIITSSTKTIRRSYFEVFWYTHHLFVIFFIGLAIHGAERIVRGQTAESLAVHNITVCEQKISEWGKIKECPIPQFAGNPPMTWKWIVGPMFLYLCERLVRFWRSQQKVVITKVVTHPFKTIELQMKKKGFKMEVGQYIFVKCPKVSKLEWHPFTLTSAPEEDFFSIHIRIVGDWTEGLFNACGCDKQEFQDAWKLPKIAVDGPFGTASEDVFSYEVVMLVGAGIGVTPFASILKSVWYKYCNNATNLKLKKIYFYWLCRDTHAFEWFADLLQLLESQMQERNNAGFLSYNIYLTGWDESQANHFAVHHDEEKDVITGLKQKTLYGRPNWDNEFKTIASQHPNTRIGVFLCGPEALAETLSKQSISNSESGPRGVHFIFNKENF

[9] = target: NADPH oxidase 4 (Homo sapiens) (UniProt Q9NPH5); test: NOX4-dependent H2O2 signal modulators, primary screen, NOX inhibitor project, cell-based, HEK293-NOX4, tetracycline-induced, Amplex Red fluorescence (AID 1160); settings: 45 min, higher = more signal, called active from +8 up or from −8 down
Sequence of NADPH oxidase 4 (Homo sapiens) (Q9NPH5 whole entry, looked up): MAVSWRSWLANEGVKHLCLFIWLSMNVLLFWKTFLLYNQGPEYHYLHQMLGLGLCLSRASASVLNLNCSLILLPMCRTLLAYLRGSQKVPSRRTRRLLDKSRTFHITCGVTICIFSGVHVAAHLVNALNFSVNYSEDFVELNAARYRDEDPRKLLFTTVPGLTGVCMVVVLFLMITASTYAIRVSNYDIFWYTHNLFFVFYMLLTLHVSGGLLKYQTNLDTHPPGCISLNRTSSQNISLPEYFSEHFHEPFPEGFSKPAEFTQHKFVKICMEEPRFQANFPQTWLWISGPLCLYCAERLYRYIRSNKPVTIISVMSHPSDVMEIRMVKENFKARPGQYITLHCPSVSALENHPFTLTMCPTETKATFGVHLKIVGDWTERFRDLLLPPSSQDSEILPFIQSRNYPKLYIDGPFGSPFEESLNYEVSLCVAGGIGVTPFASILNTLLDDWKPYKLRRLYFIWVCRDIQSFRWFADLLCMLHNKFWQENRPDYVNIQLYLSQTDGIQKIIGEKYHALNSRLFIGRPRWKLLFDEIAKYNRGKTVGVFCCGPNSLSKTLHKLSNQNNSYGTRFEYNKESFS

[10] = target: NADPH oxidase 5 (Homo sapiens) (UniProt Q96PH1); test: NOX5-dependent H2O2 signal modulators, primary screen, NOX inhibitor project, cell-based, HEK293-NOX5, Amplex Red fluorescence (AID 1161); settings: HEK293-NOX5, ionomycin, 45 min, higher = more signal
Sequence of NADPH oxidase 5 (Homo sapiens) (Q96PH1 whole entry, looked up): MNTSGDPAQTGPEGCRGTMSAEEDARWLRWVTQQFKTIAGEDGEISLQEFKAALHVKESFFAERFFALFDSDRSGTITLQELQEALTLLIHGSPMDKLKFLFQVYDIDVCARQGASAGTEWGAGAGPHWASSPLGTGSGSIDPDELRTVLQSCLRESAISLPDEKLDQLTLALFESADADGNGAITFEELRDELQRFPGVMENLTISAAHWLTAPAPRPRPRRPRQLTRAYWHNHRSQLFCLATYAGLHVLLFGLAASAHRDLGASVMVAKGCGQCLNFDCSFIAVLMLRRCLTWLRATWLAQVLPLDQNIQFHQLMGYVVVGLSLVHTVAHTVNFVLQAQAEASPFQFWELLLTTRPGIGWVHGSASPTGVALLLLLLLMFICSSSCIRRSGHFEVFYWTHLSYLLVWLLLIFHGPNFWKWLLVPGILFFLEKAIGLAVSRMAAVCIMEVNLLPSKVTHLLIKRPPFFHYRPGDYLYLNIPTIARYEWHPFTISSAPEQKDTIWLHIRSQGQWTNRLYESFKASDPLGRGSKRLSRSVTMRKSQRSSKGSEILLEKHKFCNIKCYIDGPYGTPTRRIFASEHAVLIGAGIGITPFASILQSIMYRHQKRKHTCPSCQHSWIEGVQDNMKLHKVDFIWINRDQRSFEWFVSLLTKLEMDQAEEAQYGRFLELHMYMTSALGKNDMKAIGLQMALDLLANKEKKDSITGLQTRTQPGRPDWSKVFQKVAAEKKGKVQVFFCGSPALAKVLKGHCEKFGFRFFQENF

[11] = A549 cell viability effects, profiling panel, calcein-AM fluorescence, 48 h, basal (AID 1162); settings: higher = more signal; note: test concentration not given here
[12] = adipocyte viability effects, profiling panel, cell-based, 3T3-L1 adipocytes, calcein-AM fluorescence, 48 h, basal (AID 1163); settings: 3T3-L1 adipocytes viability, higher = more signal; note: test concentration not given here
[13] = HepG2 cell viability effects, profiling panel, calcein-AM fluorescence, 48 h, basal (AID 1164); settings: higher = more signal; note: test concentration not given here
[14] = MM1S cell viability effects, profiling panel, calcein-AM fluorescence, 48 h, basal (AID 1165); settings: higher = more signal;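 note: viability of MM1S multiple myeloma cells under basal unstimulated conditions; test concentration not given here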
[15] = basal RPMI8226 viability, no added stimulus, profiling panel, cell-based, calcein-AM fluorescence, 48 h, PK04 Diversity Set (AID 1166); settings: RPMI8226 myeloma viability, higher = more signal;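 note: cells grown under basal conditions without added stimulus; test concentration not given here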
[16] = basal HepG2 mitochondrial membrane potential changes, profiling panel, cell-based, JC-1 fluorescence, 24 h, 100 nL compound (AID 1167); settings: higher = more signal; note: test concentration not given here
[17] = basal 3T3-L1 adipocyte mitochondrial potential changes, profiling panel, cell-based, JC-1 fluorescence, 3T3-L1 adipocytes, 24 h, 100 nL compound (AID 1168); settings: JC-1 mitochondrial fluorescence, higher = more signal, called active from +8 up or from −8 down; note: test concentration not given here
[18] = basal RPMI8226 mitochondrial membrane potential changes, profiling panel, cell-based, JC-1 fluorescence, 24 h, 100 nL compound (AID 1169); settings: RPMI8226 myeloma, JC-1 mitochondrial potential fluorescence, higher = more signal; note: test concentration not given here
[19] = basal MM1S mitochondrial membrane potential changes, profiling panel, cell-based, JC-1 fluorescence, 24 h, 100 nL compound (AID 1170); settings: higher = more signal; note: test concentration not given here
[20] = A549 lung cancer cell viability effects, profiling panel, resazurin fluorescence, 24 h, PK04 Diversity Set (AID 1171); settings: higher = more signal, called active from +8 up or from −8 down; note: test concentration not given here

SMILES	z-score [1]	composite z-score [2]	z-score [3]	z-score [4]	z-score [5]	z-score [6]	z-score [7]	z-score [8]	z-score [9]	z-score [10]	z-score [11]	z-score [12]	z-score [13]	z-score [14]	z-score [15]	z-score [16]	z-score [17]	z-score [18]	z-score [19]	z-score [20]
CCOC(=O)C[C@H]1[C@H](OC(=O)c2ccc(-c3ccccc3)cc2)[C@@H](NC(=O)CC(C)C)c2cc(OCCCO)ccc2N1C(=O)Cc1ccc(OC)cc1	-0.931 (inactive)	-0.323	3.94 (inactive)	0.786 (inactive)	-0.348 (inactive)	0.261 (inactive)	-0.0775	-0.521 (inactive)	1.12 (inactive)	2.11	-0.39	0.22	-0.114	-1.7	-0.194	0.593	-1.43 (inactive)	0.908	0.185	0.207 (inactive)
Cc1c(NC(=O)/C(C#N)=C/c2ccc(Cl)cc2)c(=O)n(-c2ccccc2)n1C	0.764 (inactive)	0.0042	6.41 (inactive)	-0.238 (inactive)	-0.597 (inactive)	-1.44 (inactive)	0.776	-2.29 (inactive)	-0.376 (inactive)	1.22	1.48	0.22	0.115	0.69	-2.03	0.497	0.585 (inactive)	-0.0999	-0.512	-0.354 (inactive)
CN1C(=O)[C@]2(CCC(=O)OC(C)(C)C)N=C(c3ccc(OCCCO)cc3)O[C@@H]2c2ccccc21	0.504 (inactive)	0.448	33.2 (active)	29.3 (active)	2.63 (inactive)	2.68 (inactive)	-0.0426	-2.09 (inactive)	-0.534 (inactive)	-1.44	-0.024	0.834	-0.54	-0.964	-3.26	1.29	1.41 (inactive)	-0.931	0.129	-0.877 (inactive)
[N-]=[N+]=Nc1ccccc1[C@@H]1OC(c2ccc(OCCCO)cc2)=N[C@]1(Cc1ccccc1)C(N)=O	1.7 (inactive)	0.0576	30.7 (active)	31.3 (active)	2.22 (inactive)	3.17 (inactive)	-0.414	0.865 (inactive)	0.46 (inactive)	-1.48	0.289	-0.186	0.765	-0.835	-2.14	0.308	0.119 (inactive)	-0.719	-0.789	-0.199 (inactive)
COc1ccccc1CN1C(=O)c2ccccc2[C@](Cc2ccccc2I)(C(=O)NCCCN(C)C)[C@@H]1c1ccc(CO)cc1	-6.9 (inactive)	-0.275	2.8 (inactive)	-0.551 (inactive)	-5.31 (inactive)	-0.379 (inactive)	-2.54	-10.2 (active)	-4.81 (inactive)	-4.8	-4.38	-0.247	-5.12	-3.81	-4.39	-3.01	1.29 (inactive)	-1.03	-2.23	-7.15 (inactive)
[N-]=[N+]=NCc1ccccc1[C@H]1OC(c2ccc(OCCCO)cc2)=N[C@@]1(Cc1ccccc1)C(=O)N1CCOCC1	-0.686 (inactive)	0.321	28.8 (active)	25.7 (active)	2.96 (inactive)	2.24 (inactive)	0.692	-0.0281 (inactive)	0.154 (inactive)	-0.526	0.281	0.491	0.556	-1.45	-1.11	0.213	-1.67 (inactive)	-0.887	0.35	1.56 (inactive)
C#CCN([C@H](/C=C/C1CC1)[C@@H](O)Cc1ccccc1)[C@@H](Cc1ccccc1)C(=O)OC	1.3 (inactive)	0.0531	2.62 (inactive)	1.78 (inactive)	-0.345 (inactive)	1.28 (inactive)	0.296	-0.293 (inactive)	0.396 (inactive)	-2.6	-0.509	-0.129	-0.0708	-1.2	-2.55	3.34	0.292 (inactive)	-0.842	-1.33	3.31 (inactive)
CN(C)CCCC[C@@H]1NC(=O)[C@H]2C[C@@H](C(=O)O)[C@@H](c3cccc(OCCO)c3)N2C1=O	0.0804 (inactive)	0.393	7.58 (inactive)	0.945 (inactive)	-5.21 (inactive)	0.424 (inactive)	0.479	-2.73 (inactive)	-3.04 (inactive)	-1.4	-0.17	0.174	0.41	-3.21	0.584	0.773	-0.829 (inactive)	-0.786	-0.713	0.618 (inactive)
C=CCOC(=O)[C@@H]1[C@H]2C(=O)O[C@H](c3ccccc3)[C@H](c3ccccc3)N2[C@H](c2ccc(OCCOC(=O)[C@H]3C[C@H]4C(=O)NCC(=O)N4[C@H]3c3ccc(O)cc3)cc2)[C@@]12C(=O)Nc1ccc(I)cc12	-0.707 (inactive)	-0.154	8.8 (active)	2.39 (inactive)	0.345 (inactive)	1.16 (inactive)	0.379	0.588 (inactive)	0.812 (inactive)	0.711	-0.441	-0.105	0.273	-0.172	-0.0622	-1.59	0.91 (inactive)	-0.772	-1	1.1 (inactive)

Source: PubChem BioAssay
